Rows were chosen to be rich in hits. Some 19% of all compounds tested hit in one or more screens of this group.
SW480 rereplic: DNA re-replication induction in SW480 cells. SW480 DNA re-replication, Hoechst DNA content imaging, 48 h. Potency, µM (top dose mostly 46.1 µM), inactives show at the highest dose re-replication activation, most hits filed as activators. 340,000 compounds, 1.8% hits. AID 624297; further: potency means the concentration at half of the fitted maximal effect; % of control where 0% means no effect; nearly all actives have a fitted effect of over 55% in size
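Compounds, transferred as 23 nL by pin tool, were incubated with cells for 48 hr; DNA content per nucleus was then quantified by Hoechst staining and fluorescence plate imaging.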
BCR signal inh: chronic active BCR signaling inhibition; 340,000 compounds, 0.05% hits; Potency, µM (series often up to 46.1 µM), for inactives: top-dose activity change, negative = inhibition, usual class: inhibitors; AID 493014; ABC-DLBCL IkBa-CBG/CBR reporter, luminescence ratio, 4 h; active means well fitted inhibition curve with a large enough effect in the signal ratio, with a control signal flat, not every such curve was filed as active; inconclusive means small, poorly fitted or top-dose-only effect, or effect the other way, or a change in a side signal; the % refers to the signal ratio;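 further: potency means the concentration at half of the fitted maximal effect; plate controls were basal doxycycline-induced cells for no effect and cells given 10 µM MG132 for full effect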
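Cell line TMD8 (human ABC DLBCL), stably expressing tet-inducible CBG68-IkBa fusion and CBR; IMDM/0.5% FBS; cpd up to 46 uM; dox induction, 4 h, 37C/5% CO2; dual luminescence; green/red ratio; MG132 control.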
MCF10A rerep: induces DNA re-replication in MCF 10a normal breast cells; MCF 10A DNA re-replication, Hoechst nuclear intensity, 48 h; Potency, µM (top dose mostly 46.1 µM), without a hit: at the top dose activity, positive = re-replication, usual class: activators; 350,000 compounds, 2.9% hits; AID 624296; further: potency means the concentration at half of the fitted maximal effect; % of control where 0% means no effect; nearly all actives have a fitted effect of over 50% in size
TDP1 cell CPT: DT40-hTDP1 cell growth loss with CPT; chicken DT40 Tdp1-/-;hTDP1 cells + 20 nM CPT, ATP luminescence, 48 h; 420,000 compounds, 12% hits; Potency, µM (top dose mostly 46.2 µM), inactives show top-dose activity change, negative = growth inhibition, hits mostly inhibitors; AID 686979; further: potency means the concentration at half of the fitted maximal effect; on the % scale 0 is the no-effect control and ±100 the full control effect; nearly all actives have a fitted effect of over 55% in size
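Cell growth measured by CellTiter-Glo luminescence after a minimum 48 h, 37 C compound exposure with 20 nM CPT in Tdp1-knockout DT40 cells stably expressing hTDP1, seeded 400/well; qHTS titration format.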
IL1B secr inh: inhibitors of inflammasome signaling (IL-1 beta secretion); activity change, % at 57.5 µM; 360,000 compounds, 4.7% hits; THP-1 LPS/ATP IL-1B secretion, AlphaLISA, 16 h; active compounds read low; in the data active means activity change below about -50%; inconclusive means mostly about -30% to -49%; further: on the % scale 0 is the no-effect control and ±100 the full control effect
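Secreted IL-1B measured by AlphaLISA bead assay after 16 h compound exposure of THP-1 cells; compounds (final up to 57.5 uM) added 1 h before LPS (250 ng/mL) and ATP (1.25 mM) stimulation; lower signal means less secretion.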
DT40 TDP1 no CPT: qHTS for Inhibitors of human tyrosyl-DNA phosphodiesterase 1 (TDP1): qHTS in cells in absence of CPT. DT40 Tdp1-/- hTDP1 cells, no CPT, ATP luminescence, 48 h. Potency, µM (highest dose often 46.2 µM), inactives show at the highest dose activity change, negative = growth inhibition, hits mostly inhibitors. 420,000 compounds, 15% hits. AID 686978, 2013; further: potency means the concentration at half of the fitted maximal effect; on the % scale 0 is the no-effect control and ±100 the full control effect; nearly all actives have a fitted effect of over 55% in size
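Seeded 400 DT40-hTDP1 cells/well (vehicle DMSO, no 20 nM CPT); pinned compounds; ≥48 hr at 37 °C; CellTiter-Glo luminescence as viability measure.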
An asterisk follows results filed as active; u = inconclusive; x = no result given; ! = not confirmed by another sample. Unless noted, the call rests on the fitted dose curve; in most records, active means well fitted curve in the direction sought with a large enough effect; inconclusive means small, poorly fitted or top-dose-only effect, or another doubt; inactive means no such curve, though single readings can be large; an effect the other way counts as inactive or inconclusive.

SMILES | SW480 rereplic | BCR signal inh | MCF10A rerep | TDP1 cell CPT | IL1B secr inh | DT40 TDP1 no CPT
C=CCN1C(=O)/C(=C\c2ccc(N3CCOCC3)o2)C(=O)NC1=S | 5% | u | u | 1% | 7 | -27%
COc1cc(C(=O)OC2C[C@H]3CC[C@@H](C2)N3C)ccc1O (some centres not stated) | 14% | -1% | u | 33% | 18 | 2%
Cc1ccccc1NC(=O)CSc1nc2ccccc2c2nc(CCn3c(C)nc4ccccc43)nn12 | x | 3% | x | 15µM* | x | 18µM*
CC(OC(=O)COc1ccc(Nc2ccccc2)cc1)C(=O)N(C)c1ccccc1 (configuration not stated) | 2% | 14% | 3% | u | 2 | u
COC(=O)c1cn(C(=O)c2cccc3ccccc23)c2ccccc12 | u | 19% | u | 8.2µM* | 71 | 9.2µM*
COc1ccccc1CCNC1CCCCCC1 | 1% | -1% | 4% | u | -12 | -30%
Cc1cc(N2CCCCC2)nc2ccc(NC(=O)/C=C/c3ccc(OC(C)C)cc3)cc12 | x | x | x | 9.2µM* | x | 7.3µM*
[Cl][Pt+2][Cl].[NH-]C1CCCCC1[NH-] (configuration not stated) | u | -3% | -3% | 2.3µM* | -10 | 5.8µM*
COc1ccc(Cc2nccc3cc(OC)c(OC)cc23)cc1OC | u | u | u | 8.2µM* | -9 | 5.8µM*
CCOc1ccc(S(=O)(=O)N2CCC(C(=O)N3CCOCC3)CC2)cc1C | -16% | 1% | 7% | -8% | -4 | -10%
Cc1cccc(C)c1NC1=NCCCCS1 | 0% | u | -2% | -13% | -1 | -3%
Cc1cccc(NC(=O)c2ncn3c2C(=O)NC[C@H]3C)c1 | x | x | x | -24% | -9 | u
COC(=O)CC1Oc2ccc(C)cc2-n2cc(-c3ccc(F)cc3)nc21 (configuration not stated) | x | x | x | 18µM* | x | 9.2µM*
FC(F)(F)c1ccccc1N1CC1c1ccncc1 (configuration not stated) | -2% | 1% | 1% | -28% | 16 | -1%
Cn1c(N2CCNCC2)nc2ccccc21 | -9% | -14% | -2% | -17% | 1 | -13%
COc1ccc(CCNCc2cc(OC)cc(OC)c2)cc1 | x | x | x | u | -51* | u
Cc1nc2cc(-c3ccccc3)sc2c(=O)n1N | -12% | u | 0% | 16µM* | -6 | u
CCCCc1nc2ccccc2c(=O)n1-c1ccccc1[N+](=O)[O-] | -3% | 5% | 1% | u | -20 | 15µM*
CC(=NCc1ccco1)c1c(O)n(-c2ccc(C)cc2)c(=O)[nH]c1=O | -7% | u | 4% | -7% | u | 11%
O=c1[nH]c2ccccc2n1C1CCN(C(CCc2ccccc2)c2nnnn2C2CCCCC2)CC1 (configuration not stated) | x | x | x | 21µM* | -61* | 13µM*
CC[C@@]1(O)C(=O)OCc2c1cc1n(c2=O)Cc2cc3c(N)cccc3nc2-1 | 1% | u | -65% | 0.16µM* | -112* | 0.13µM*
Cc1cccc(NC(=O)c2cccc(N3C(=O)C4C5C=CC(C6CC56)C4C3=O)c2)c1 (configuration not stated) | 2% | u | u | u | -23 | 15µM*
NCc1cccnc1 | -6% | x | 7% | 12% | x | -11%
COc1cccc(-n2c(O)c(C=NCCN3CCOCC3)c(=O)[nH]c2=O)c1 | -4% | -12% | -7% | 1% | 23 | 0%
O=C(NC1CCCCC1)N1Cc2ccccc2-n2nncc2C1 | -17% | x | -8% | -9% | 19 | -2%
Cc1ccc(NC(=O)Nc2ccc3nc(N4CCN(C)CC4)cc(C)c3c2)cc1F | x | x | x | 5.2µM* | x | 4.1µM*

Screens (PubChem BioAssay)
